Experimental data as given in PubChem BioAssay AID2061306 (National Center for Advancing Translational Sciences (NCATS), 2025).
Inconclusive results are not listed. Active and inactive are the calls of the source. Calls follow the shape of the dose curve; as a rule, active = well fitted inhibition curve with a large enough effect; inconclusive = small, poorly fitted or top-dose-only effect; inactive = flat fitted curve, though single readings scatter.

assay: Identification of antibody-drug conjugate (ADC) payloads which are substrates of ATP-binding cassette drug efflux transporters: ABCB1-HEK293-pcDNA cell line; conditions: HEK293 empty-vector (pcDNA) control viability, CellTiter-Glo, 48 h
Description: Antibody-drug conjugates (ADCs) feature an antibody recognizing a specific protein joined to a potent toxic payload. Numerous antibody-drug conjugates have received FDA approval; however, clinical resistance arises. Resistance mechanisms include decreased expression or mutation of the antibody target, impaired payload release, or increased expression of ATP-binding cassette (ABC) efflux transporters associated with multidrug resistance. We therefore sought to characterize the interaction of ABC multidrug transporters with ADC payloads. We performed a high-throughput screen with 27 common ADC payloads using cells lines expressing ABC transporters P-glycoprotein (P-gp, encoded by ABCB1) or ABCG2 (encoded by ABCG2). Confirmatory assays were also performed using cells transfected to express P-gp, ABCG2, or MRP1 (encoded by ABCC1). Several commonly used ADC payloads were substrates of P-gp, including calicheamicin gamma1, monomethyl auristatin E, DM1, and DM4. All the pyrrolobenzodiazepines tested - SJG136, SGD-1882, SG2057, and SG3199 - were substrates of P-gp, ABCG2, and MRP1. […] These findings highlight the risk of transporter-mediated resistance with certain ADC payloads and underscore the importance of selecting payloads that evade ABC transporter recognition in future ADC development.
HEK-293 cells were transfected with empty vector (pcDNA) or vector containing the human ABCB1 (MDR-19), ABCG2 (R-5), or ABCC1 gene (MRP1) and were maintained in EMEM with 2 mg/mL G418 added to maintain transporter expression. The HeLa derivative KB-3-1 and the P-gp overexpressing KB-8-5-11 subline were maintained in DMEM; KB-8-5-11 additionally received 100 ng/mL colchicine. H460 parental cells were obtained from the Division of Cancer Treatment and Diagnosis Tumor Repository, National Cancer Institute at Frederick, MD and were cultured in RPMI. The ABCG2 expressing subline H460 MX20 was generated by selecting H460 cells in 20 nM mitoxantrone. Media in all cases was supplemented with 10% FBS and 1% penicillin-streptomycin. We explored 27 common ADC payloads, in two orthogonal, paired cell line sets-a drug selected and transfected set for each transporter--to identify substrates of the ABC transporters P-gp and ABCG2. Compounds were sourced from Levena Biopharma (San Diego, CA), Selleck Chem (Houston, TX), ChemieTek (Indianapolis, IN), or Microsource Discovery Systems (Gaylordsville, CT). Screening was performed as previously described. Briefly, cells were plated at a density of 500 cells/well in 1536 well plates with compounds added using a 1536-head pin tool (Kalypsys, San Diego CA). Cells were incubated with cytotoxic drugs and processed with CellTiter Glo reagent (Promega, Madison, WI) to determine viability after 48 hours. […]

Question: With `COc1cc2cc(C(=O)N3C[C@@H](CCl)c4c3cc(O)c3ccccc43)[nH]c2c(OC)c1OC` as the compound, how does the Potency read?
Answer: 1.5 nM (active)

Question: With `CC[C@@]1(O)C(=O)OCc2c1cc1n(c2=O)Cc2cc3ccccc3nc2-1` as the compound, how does the Potency read?
Answer: 11.8 nM (active)

Question: Which Potency does the source give for `COc1cccc2c1C(=O)c1c(O)c3c(c(O)c1C2=O)C[C@@](O)(C(=O)CO)CC3OC1CC(N2CCOC(OC)C2)C(O)C(C)O1` (some centres undefined) here?
Answer: 1.7 nM (active)

Question: With `CC[C@H](C)[C@H](NC(=O)[C@H]1CCCCN1C)C(=O)N(C)[C@H](C[C@@H](OC(C)=O)c1nc(C(=O)N[C@@H](Cc2ccccc2)C[C@H](C)C(=O)O)cs1)C(C)C` as the compound, how does the Potency read?
Answer: 1.3 nM (active)
